Sampled rows, rich in hits. Any-hit rate of the full collection: about 1.9%.
IEC-6 cytotox = IEC-6 cytotoxicity, counter-screen for KLF5 inhibitors. luminescence viability. inhibition, % at 5 µM. 0.78% of 290,000 active. AID 1825; in the data active means inhibition above about 22%;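 further: 0% = plate median of test compound wells and 100% = cytotoxic reference compound wells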
APP 5UTR inh = APP translation inhibition; inhibition, % at 2 µM; SH-SY5Y APP 5'UTR-luciferase reporter, luminescence; AID 1285; 0.82% of 190,000 active;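 active means inhibition above a set limit, derived from the sample mean plus 3 SD, cut at about 45% in these data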
Ba/F3 V617F tox = reduce viability of Ba/F3 cells dependent on JAK2V617F. 1.1% of 220,000 active. inhibition, % at 5.6 µM. AID 1446. Ba/F3 EpoR-JAK2V617F viability, ATP luminescence;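 active means inhibition above the campaign mean plus 3 SD over all tested compounds, cut at about 24% in these data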;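 further: cytokine-independent growth of Ba/F3 cells driven by EpoR plus mutant JAK2; 0% = DMSO-treated cells and 100% = JAK inhibitor I control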
KLF5 inhibitor = kruppel-like factor 5 inhibition; DLD-1 KLF5 promoter-luciferase reporter, luminescence; 0.23% of 290,000 active; inhibition, % at 5 µM; AID 1700;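 active means inhibition above a per-plate limit of that plate's mean compound inhibition plus 3 SD, cut at about 60% in these data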;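 further: 0% = DMSO wells and 100% = LY294002 at 200 µM; higher means less KLF5 promoter-driven luciferase light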
BaF3 parental = reduces parental Ba/F3 cell viability, JAK2V617F counter-screen | CellTiter-Glo ATP luminescence | inhibition, % at 5.6 µM | 1.1% of 220,000 active;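 active means inhibition above a per-campaign cutoff, the mean inhibition of all tested compounds plus 3 SD, cut at about 27% in these data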;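 further: 0% = DMSO wells and 100% = JAK Inhibitor I control wells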
Starred values were filed as active, the others as inactive; nt = not tested or not shown.

SMILES | IEC-6 cytotox | APP 5UTR inh | Ba/F3 V617F tox | KLF5 inhibitor | BaF3 parental
CC(C)Cc1ccc(C(C)C(=O)Nc2nccs2)cc1 (stereo not given) | -3.1 | -3.7 | -3.3 | -11.8 | 2.9
Cc1ccc(S(=O)(=O)NC(C)(C)CN2CCc3ccccc3C2)cc1 | -2.4 | nt | -4.0 | -14.5 | -0.8
NC(=O)CSc1nc2ccccc2c(=O)n1CCc1ccccc1 | 5.2 | nt | nt | -17.1 | nt
CCN1CCN(c2ccc(NC(=O)c3ccc(F)cc3)cc2Cl)CC1 | 2.2 | -27.4 | 5.5 | -58.6 | 10.8
CCOC(=O)C1(Cc2ccccc2C(F)(F)F)CCN(CC(O)CO)CC1 (stereo not given) | -5.7 | -7.2 | -0.4 | -14.7 | 6.8
O=C(Cn1ncnn1)OCc1ccccc1Cl | -3.5 | 67.7* | -2.6 | -2.9 | 0.3
CC(=O)N1c2ccc(S(=O)(=O)N3CCCC(C(=O)Nc4ccc(F)cc4)C3)cc2CC1C (stereo not given) | -0.7 | nt | nt | -1.0 | nt
Cc1c(C)c2ccc(OCC(=O)N(C)C)c(C)c2oc1=O | -5.2 | 2.9 | -1.8 | -27.3 | 4.8
Cc1cccc(NS(=O)(=O)Cc2ccccc2)n1 | -3.9 | 75.3* | -1.9 | -28.0 | -4.7
Cc1ccsc1C(=O)NN=C1CCCCCC1 | 4.9 | nt | nt | -155.5 | nt
CCC(C)(C)n1nnnc1CN1CCC(c2nc3ccc(C)cc3[nH]2)CC1 | 10.8 | -1.2 | -3.6 | -44.3 | 2.5
Cc1c(Cl)cccc1N1C(=O)c2ccccc2C1=O | 0.7 | 68.2* | 1.3 | 22.9 | 3.1
CCNC(=S)NNC(=O)c1ccccn1 | -11.0 | 9.6 | 2.5 | 1.9 | 5.7
COc1ccc(N(CC(=O)Nc2ccc(OC)cc2OC)S(=O)(=O)c2ccccc2)cc1 | 3.6 | -21.2 | -5.9 | -10.5 | 2.1
Cc1ccc(OCC(=O)NC(=S)Nc2ccc(Br)cn2)cc1 | 1.1 | nt | -2.8 | -18.6 | -1.4
CCN(CC)CCNC(=O)c1ccc(CS(=O)(=O)c2ccccc2C)o1 | -4.0 | nt | nt | -21.0 | nt
Cc1onc(-c2ccccc2)c1C(=O)NC(=S)NNC(=O)c1ccc(O)cc1O | -5.1 | 27.0 | 98.2* | 55.8 | 71.7*
O=C(NC(=S)Nc1cccc2cccnc12)c1ccccc1 | -1.5 | -7.8 | -4.9 | -13.9 | 101.6*
O=C(Nc1ccc(N2CCN(C(=O)c3cccs3)CC2)cc1)c1ccco1 | -0.2 | nt | nt | -9.2 | nt
Cc1ccc(C(=O)Nc2ccc3c(c2)OCCO3)c(C)c1 | 8.8 | nt | nt | 64.9* | nt
Cc1nnsc1C(=O)N/N=C/c1ccc2ccccc2c1O | 0.7 | 76.3* | -1.8 | -12.2 | 4.4
O=C(C[n+]1cc(-c2ccc(Br)cc2)n2c1CCCCC2)c1ccccc1 | -2.3 | 16.3 | 38.2* | -11.3 | 49.3*
Cc1n(Cc2ccccc2)c2ccccc2[n+]1Cc1ccccc1 | 0.2 | nt | nt | -13.6 | nt
COc1ccc(C2=Nn3c(nnc3-c3ccccn3)SC2)cc1OC | 1.4 | -8.1 | 5.4 | -7.4 | 9.5
CCOC(=O)C1=C(C)C2C3C(=O)N(c4cc(C)ccc4C)C(=O)C3C1(C)C1C(=O)N(c3cc(C)ccc3C)C(=O)C21 (stereo not given) | 1.9 | 75.3* | 0.9 | -48.3 | 10.1
SMILES | IEC-6 cytotox | APP 5UTR inh | Ba/F3 V617F tox | KLF5 inhibitor | BaF3 parental
O=C(NCCCN1CCN(c2cccc(Cl)c2)CC1)c1ccc(N2CCCC2=O)cc1 | -4.6 | 67.4* | -2.9 | -20.2 | 4.2
Cn1cnnc1SCC(=O)NCc1ccccc1 | -5.1 | 13.8 | 1.3 | -4.3 | 1.1
COc1cc(C(=O)Nc2nc(C)c(Cc3ccc4c(c3)OCO4)s2)cc(OC)c1OC | 15.5 | 86.3* | 82.2* | -6.6 | 74.0*
COc1ccc(C(=O)O/N=C(\N)c2ccccc2)cc1 | 1.6 | nt | nt | -130.5 | nt
COC(=O)c1sccc1NC(=O)c1c(C)c(-c2cccc(Cl)c2)nc2ccccc12 | -7.6 | 49.6* | -3.0 | 1.1 | 3.3
CCOc1ccccc1NC(=O)CCCc1ccc(OC)c(C)c1 | 5.4 | nt | nt | -14.5 | nt
COc1ccc(C(=O)Nc2cnn(Cc3ccc(Cl)cc3)c2)cc1OC | 2.4 | -1.7 | 34.7* | 37.9 | 36.4*
OC(CNc1ccccc1)COc1ccc(OCC(O)CNc2ccccc2)cc1 (stereo not given) | 15.6 | -6.7 | 23.6* | 13.0 | 34.3*
O=C(O)c1ccccc1C(=O)Nc1ccc(Oc2ccc3ccccc3c2)cc1 | 14.2 | 22.0 | 45.5* | -28.4 | 38.0*
Cc1ccc(N=Nc2c(N)nn(-c3ccccc3)c2N)cc1 | 24.6* | -23.7 | 46.8* | -72.2 | 35.5*
Cc1cc(C)c(Cn2cnc(-c3ccc([N+](=O)[O-])cc3)c2)c(C)c1 | 4.9 | 3.9 | 5.9 | 15.0 | 1.5
O=C1CC(c2ccccc2F)c2cc3c(cc2N1)CCC3 (stereo not given) | 15.8 | 63.5* | 62.9* | -8.1 | 77.0*
COc1cc(OC)cc(C(=O)N2CCN(C(=O)c3ccc(OC)c(OC)c3)CC2)c1 | -1.4 | -2.7 | 0.1 | 4.1 | 2.9
CCn1cc(C(=O)N2CCN(c3ccc(F)cc3)CC2)c2cc(OC)c(OC)cc2c1=O | -5.5 | 47.7* | -5.5 | -19.2 | -2.7
CCc1c(C)c(C#N)c2nc3ccccc3n2c1N(C)C | -1.3 | -5.9 | -4.1 | 2.9 | 2.3
COc1ccc(S(=O)(=O)N2CCN(C)CC2)cc1NC(=O)c1ccccc1F | 3.7 | nt | nt | -25.0 | nt
CCOC(=O)c1ccc(-n2c(CCC(=O)O)ccc2-c2cccs2)cc1 | -5.8 | -2.6 | 0.8 | -18.9 | 7.2
COc1ccc(C(=O)N2CCN(c3ccc([N+](=O)[O-])c(NCCc4ccc(OC)c(OC)c4)c3)CC2)cc1 | 1.1 | 18.4 | 6.1 | -20.2 | 11.8
COc1cc(/C=C/C(=O)O)cc(S(=O)(=O)NCc2ccco2)c1OC | 0.5 | -13.7 | 1.4 | -5.3 | 90.0*
Cn1c(=O)c2c(nc(N3CCN(c4ccc([N+](=O)[O-])cc4)CC3)n2C)n(C)c1=O | 0.9 | nt | 1.5 | -8.8 | -1.9
C=CCn1c(=O)c(C(=O)NCCN(CC)CC)c(O)c2ccccc21 | 6.2 | -1.9 | -1.2 | -16.5 | 46.5*
Cc1cc(NO)c(C(C)C)cc1N=O | 4.8 | 4.7 | 51.2* | -15.1 | 45.2*
Cc1c(C(C)C)c(=O)n(-c2ccc(S(=O)(=O)NC3CCCCC3)cc2)n1C | 5.4 | 11.8 | 36.5* | -3.6 | 40.9*
COC(=O)Cc1c(C)c2ccc(OCc3nn[nH]n3)cc2oc1=O | -0.1 | 78.0* | 7.2 | -34.3 | 5.1
Oc1ccc(/C=N/Nc2ccnc3cc(Cl)ccc23)cc1O | 12.8 | nt | 85.1* | -26.4 | 51.5*
CC(=O)N1CCSc2ccc(S(=O)(=O)Nc3ccc(C)cc3)cc21 | 5.8 | nt | nt | 4.0 | nt
COc1ccc(Cl)cc1NC(=O)CN(C)CC(=O)Nc1ccc(Br)cc1 | -1.0 | 8.1 | 4.7 | -16.1 | 7.6
COc1ccc(C#Cc2ccc3c(=O)c4ccccc4n(C)c3c2)cc1 | 0.5 | nt | nt | -13.5 | nt

From PubChem BioAssay
